Nrf2 block: Nrf2 qHTS screen for inhibitors | A549 ARE-Fluc reporter, luciferase luminescence, 18-24 h | Potency, µM (highest dose often 46 µM), without a hit: at the highest dose activity change, negative = inhibition, hits mostly inhibitors | 360,000 tested, 2.1% active; note: potency is the fitted concentration of half-maximal effect; % is set by controls: 0 for no effect and ±100 for the full control effect; nearly all actives have a fitted effect of over 60% in size
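A549 ARE_Fluc cells, 5000/well, 5% FBS OPTI-MEM; compounds in dose-response, 18-24 h at 37 °C/5% CO2; CellTiter-Fluor viability read (Ex 405/Em 525), then BugLite luciferase luminescence = Nrf2 activity.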
A549 viability: Nrf2 qHTS screen for inhibitors: counterscreen for cytotoxicity. A549 ARE-Fluc cells, CellTiter-Fluor viability, 18-24 h. Potency, µM (titrated, usually from 46 µM), for the others: at the highest dose activity change, negative = cytotoxicity, most hits filed as inhibitors. 390,000 tested, 0.16% active; note: potency is the fitted concentration of half-maximal effect; % is set by controls: 0 for no effect and ±100 for the full control effect
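Cytotoxicity counterscreen: CellTiter-Fluor fluorescence was measured in A549 ARE_Fluc cells after 18-24 h of compound exposure in a concentration series. The subsequent BugLite luminescent read reports ARE-luciferase activity.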
ALOX12 inh: Primary qHTS assay for inhibitors of human arachidonate 12S-lipoxygenase (ALOX12): Round 2 | Polyunsaturated fatty acid lipoxygenase ALOX12 (Homo sapiens), P18054 | AID 1671190, 2021 | purified 12hLO, xylenol orange hydroperoxide absorbance | Potency, µM (series often up to 108 µM), without a hit: top-dose activity change, negative = inhibition, hits mostly inhibitors | 580,000 tested, 1.1% active; note: potency is the fitted concentration of half-maximal effect; % is set by controls: 0 for no effect and ±100 for the full control effect
Target sequence (P18054 whole entry, looked up): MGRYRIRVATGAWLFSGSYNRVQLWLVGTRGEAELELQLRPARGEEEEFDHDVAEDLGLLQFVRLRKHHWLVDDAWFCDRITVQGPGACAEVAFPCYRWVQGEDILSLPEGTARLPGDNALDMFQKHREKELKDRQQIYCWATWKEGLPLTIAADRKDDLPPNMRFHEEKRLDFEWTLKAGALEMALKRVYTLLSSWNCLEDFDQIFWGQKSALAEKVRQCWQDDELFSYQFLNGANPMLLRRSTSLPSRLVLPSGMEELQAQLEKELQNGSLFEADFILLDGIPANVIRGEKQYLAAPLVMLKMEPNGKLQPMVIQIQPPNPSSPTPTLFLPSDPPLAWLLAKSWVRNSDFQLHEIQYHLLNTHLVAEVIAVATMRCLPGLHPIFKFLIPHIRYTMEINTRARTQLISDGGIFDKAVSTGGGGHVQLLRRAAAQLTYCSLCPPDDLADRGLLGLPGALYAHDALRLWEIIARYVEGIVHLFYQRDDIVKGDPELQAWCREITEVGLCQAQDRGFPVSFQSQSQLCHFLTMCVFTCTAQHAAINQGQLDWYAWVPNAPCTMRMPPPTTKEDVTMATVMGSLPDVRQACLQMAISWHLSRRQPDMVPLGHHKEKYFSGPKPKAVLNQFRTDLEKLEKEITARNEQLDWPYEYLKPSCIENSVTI
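Purified human 12hLO (150 nM final) in 25 mM Hepes, 0.01% Triton X-100, pH 7.0 was preincubated 15 min at room temperature with compound. Then 40 uM arachidonic acid was added, 30 min. Hydroperoxide was read by Fe-XO absorbance ratio 573/405 nm.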
ERG Ets-DNA blk: qHTS for Small Molecule Inhibitors of the ERG Ets/DNA interaction; Transcriptional regulator ERG (Homo sapiens), P11308; fluorescence polarization, His-ERG Ets domain / labelled DNA; Potency, µM (doses to about 76.9 µM), for inactives: top-dose FP activity, negative = inhibition, usual class: inhibitors; 370,000 tested, 0.028% active; AID 624246, 2012; active = well fitted inhibition curve with a large enough effect in the polarisation, with a control signal flat; inconclusive = small, poorly fitted or top-dose-only effect, or effect the other way, or a change in a side signal; inactive = no such curve, though single readings can be large or run the other way; the % refers to the polarisation;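 note: polarization taken with two DNA probes labelled with fluorescein and Texas red; potency is the fitted concentration of half-maximal effect; % of control where 0% means no effect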
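His-tagged ERG Ets domain (1 uM in the protein solution; 300mM KCl, 50mM Tris-HCl, 1mM EDTA, 1mM DTT, pH 7.5) received compound, then a probe mix of 5 nM fluorescein-DNA and 100nM Texas-615-DNA. Fluorescence polarization was read for both dyes.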
LDHA block: qHTS assay for inhibitors of human lactate dehydrogenase; L-lactate dehydrogenase A chain (Homo sapiens), P00338; purified LDHA, NADH/diaphorase-resazurin fluorescence; stronger effect = lower value; activity change, % (values are at about 110 or 230 µM); 480,000 tested, 0.15% active; in the data active = activity change below about -30%; inconclusive = mostly about -25% to -30%;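 note: plate controls were DMSO wells for no effect and wells without enzyme for full effect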
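Enzyme activity of human lactate dehydrogenase 5 (2 nM; 0.06 mM NADH, 0.2 mM pyruvate, 5 min, RT) is measured via a resazurin/diaphorase fluorescence readout of residual NADH.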
Nrf2 activator: qHTS of Nrf2 Activators | AREc32 ARE-luciferase reporter (MCF7-derived line), luminescence, 24 h | Potency, µM (doses to about 46.1 µM), without a hit: at the highest dose activation, actives largely listed as activators | 410,000 tested, 0.31% active; note: potency is the fitted concentration of half-maximal effect; % of control where 0% means no effect; nearly all actives have a fitted effect of over 65% in size
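Luminescent ARE reporter assay in AREc32_Fluc cells: overnight plating at 37 deg C, 24 hr compound incubation, Steady-Glo added, 30 min RT before reading.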
Active calls of the source: *; ! = a repeat was not active. This is a sample that favours compounds with a hit; in the whole collection about 2.7% have one here. Unless noted, calls come from the whole dose curve; as a rule, active = well fitted curve in the direction sought with a large enough effect; inconclusive = small, poorly fitted or top-dose-only effect, or another doubt; inactive = no such curve, though single readings can be large; an effect the other way counts as inactive or inconclusive.

`CC1CCCN(C(=S)SCC(=O)c2cc(Br)cc(Br)c2O)C1` (stereo not given) gave Nrf2 block 1.6%, A549 viability -1.6%, ALOX12 inh 6.31µM*, ERG Ets-DNA blk inconclusive, LDHA block 13.7 and Nrf2 activator 0.0%.
`O=[N+]([O-])c1ccc(/C=N/Nc2ccc3ccccc3c2)o1` gave Nrf2 block 1.6%, A549 viability -17.2%, ALOX12 inh 10µM*, ERG Ets-DNA blk 66.2%, LDHA block 2.7 and Nrf2 activator inconclusive.
Screening CN(C(=O)c1cc2cccc([N+](=O)[O-])c2[nH]1)C1CCCCCC1 returned ALOX12 inh inconclusive and LDHA block 0.0.
c1cncc(-c2nccc(NCc3cccs3)n2)c1 was read as ALOX12 inh 20µM*.
`COc1ccccc1/C=C/C=C(/C#N)C(=O)NC(C)c1ccccc1` (stereo not given) gave ALOX12 inh inconclusive and LDHA block 18.3.
Screening N#C/C(C(=O)COC(=O)c1ccc(-c2ccccc2)cc1)=C(/c1ccc(F)cc1)N1CCOCC1 returned ALOX12 inh inconclusive and LDHA block 15.8.
`Cc1ccc(C(=O)N/C(=C\c2ccc(Br)cc2)c2nc(=S)[nH][nH]2)cc1` gave Nrf2 block inconclusive, A549 viability 25.9µM*, ALOX12 inh 15.8µM*, LDHA block 3.3 and Nrf2 activator 3.0%.
Cc1ccc(-c2nc3n(n2)Cc2ccccc2-3)cc1 was read as Nrf2 block inconclusive, A549 viability 0.4%, ALOX12 inh -4.2%, ERG Ets-DNA blk -0.2%, LDHA block -3.1 and Nrf2 activator -1.1%.
Screening COc1ccc(NC(=O)c2oc3ccccc3c2NC(=O)c2ccco2)cc1 returned Nrf2 block 1.64µM*, A549 viability -7.1%, ALOX12 inh -25.8%, ERG Ets-DNA blk -4.6%, LDHA block -14.0 and Nrf2 activator -0.5%.
Screening CCOC(=O)C1CCCCN1Cc1cccc(OCc2ccccc2)c1 (stereo not given) returned Nrf2 block 0.5%, A549 viability 1.1%, ALOX12 inh 22.9%, ERG Ets-DNA blk -2.6%, LDHA block -7.2 and Nrf2 activator 0.2%.
`C/C(=N\NC(=O)c1cc(-c2cccnc2)nc2ccccc12)c1ccc(O)cc1O` gave Nrf2 block 14.6µM*, A549 viability inconclusive, ALOX12 inh -10.4%, ERG Ets-DNA blk -6.1%, LDHA block -7.8 and Nrf2 activator 0.1%.
For c1csc(CNc2nc(-c3ccoc3)nc3ccccc23)c1 the results were ALOX12 inh 10µM*.
Screening COc1ccc(-n2cc(C(=O)NCCc3ccc(C)cc3)c3ccccc3c2=O)cc1 returned Nrf2 block 18.4µM*, A549 viability -2.1%, ALOX12 inh -23.8%, ERG Ets-DNA blk -6.6%, LDHA block -5.3 and Nrf2 activator 4.1%.
CC(C)(C)c1ccc(C(=O)Nc2c(NCc3ccccc3)c3ccccc3oc2=O)cc1 was read as ALOX12 inh inconclusive and LDHA block -1.8.
`CC(=O)Nc1ccc(NC(=O)CCCN(c2ccc(Cl)cc2)S(C)(=O)=O)cc1` gave ALOX12 inh inconclusive and LDHA block 9.4.
Screening Cc1ccc(C(=O)O)cc1NC(=S)NC(=O)c1ccc([N+](=O)[O-])c(C)c1 returned Nrf2 block 14.5%, A549 viability -0.9%, ALOX12 inh 20µM*, ERG Ets-DNA blk 6.7%, LDHA block -3.0 and Nrf2 activator 0.3%.
Screening COc1cc(N=c2ssnc2Cl)c(OC)cc1Cl returned Nrf2 block 23.1µM*!, A549 viability inconclusive, ALOX12 inh 2.51µM*!, ERG Ets-DNA blk -2.9%, LDHA block 3.6 and Nrf2 activator 7.9%.
Screening CCOC(=O)N1CCN(c2ncnc3c2[nH]c2ccc(F)cc23)CC1 returned Nrf2 block 14.6µM*, A549 viability -14.3%, ALOX12 inh -15.9%, ERG Ets-DNA blk -2.8%, LDHA block inconclusive and Nrf2 activator 2.6%.
For Cc1cc2ccccn2c1C(=O)c1ccc(Cl)cc1 the results were A549 viability -0.1%, ALOX12 inh 0.0%, ERG Ets-DNA blk 8.2%, LDHA block -5.5 and Nrf2 activator 2.9%.
Screening COc1ccc(CCNC(=O)c2ccc3nc(-c4ccco4)c(-c4ccco4)nc3c2)cc1OC returned Nrf2 block 23.1µM*, A549 viability -19.4%, ERG Ets-DNA blk -12.9%, LDHA block 6.8 and Nrf2 activator 3.3%.
For CCOC(=O)NC(=O)COC(=O)CCCSc1nc2ccccc2s1 the results were Nrf2 block 18.4µM*, A549 viability -10.0%, ALOX12 inh 0.0%, ERG Ets-DNA blk -0.6%, LDHA block -6.9 and Nrf2 activator -2.0%.
`CCc1cccc(CC)c1NC(=O)c1cc(S(=O)(=O)N2CCc3ccccc32)cn1C` gave Nrf2 block 23.1µM*, A549 viability -19.4%, ALOX12 inh -13.1%, ERG Ets-DNA blk 0.7%, LDHA block -9.5 and Nrf2 activator -1.2%.
COC(=O)c1ccccc1NC(=S)NC(=O)COc1ccccc1 was read as A549 viability 13.7%, ALOX12 inh -0.1%, ERG Ets-DNA blk -0.9%, LDHA block 0.3 and Nrf2 activator 0.6%.
Brc1ccc(-c2noc(Cc3cccs3)n2)o1 was read as ALOX12 inh 25.1µM* and LDHA block 8.5.
Screening CC(C)n1ccnc1CN1CCCC12CCN(c1ccc(C(F)(F)F)cn1)CC2 returned ALOX12 inh 56.2%.
O=C1C=C(c2ccccc2)C[C@H](c2cccs2)[C@H]1n1nnc([N+](=O)[O-])n1 was read as Nrf2 block inconclusive, A549 viability -14.0%, ALOX12 inh 50.1µM*, ERG Ets-DNA blk 3.1%, LDHA block 16.0 and Nrf2 activator inconclusive.

Screens as filed in PubChem.
